Measurements: PubChem BioAssay (Tox21)
Active and inactive are the calls of the source. Calls come from the whole dose curve.

experiment: qHTS assay to identify small molecule agonists of the sonic hedgehog signaling (Shh) pathway (AID 1259368); conditions: NIH/3T3 Gli1-Luc reporter, luciferase, 24 h; series mostly up to 92.4 µM;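 note: NIH/3T3-derived 3T3Gli1-Luc cells carrying a stable Gli1-driven firefly luciferase reporter; nearly all actives have a fitted effect of over 15% in size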
Text: National Center for Advancing Translational Sciences [NCATS]
NIH Chemical Genomics Center [NCGC]
U.S. Environmental Protection Agency [EPA]
National Institutes of Environmental Health Sciences [NIEHS]
National Toxicology Program [NTP]
The sonic hedgehog (Shh) pathway is essential for normal embryonic development. Dysregulation of the Shh pathway can cause severe developmental defects in organs. Therefore chemicals that interfere with the pathway are potential developmental toxicants. A cell line designated 3T3Gli1-Luc (DMB/OARSA/CFSAN/FDA, Laurel, MD), a NIH/3T3 derived clone containing stably integrated Gli1-Luc reporter is used to detect chemical interference of the Shh pathway, by changes in the expression of the firefly Luc gene under the control of the Gli1 transcriptional response element. This cell line was used to screen Tox21 libraries for identifying and prioritizing the potential developmental toxicants that interfere Shh pathway.
3T3 Gli1-Luc cells were dispensed at 2,000 per well in 5uL of culture medium into white solid bottom 1536-well plates (Greiner Bio-One, Monroe, NC) using a Multidrop Combi (Thermo Scientific, Waltham, MA) dispenser. The assay plates were incubated at 37 C and 5% CO2 for 4hr, and then 23nL of compounds dissolved in DMSO and positive control were transferred using a Pintool station (Wako, San Diego, CA). The assay plates were incubated at 37C and 5% CO2 for 24hr. For luciferase read, 4uL of Amplite Luciferase reporter gene assay reagent (AAT Bioquest, Inc. Sunnyvale, CA) was added to each well of the assay plates using Flying Reagent Dispenser (FRD, Aurora Discovery, San Diego, CA) and incubated at room temperature for 30min. The luminescence signal was measured using a ViewLux plate reader (Perkin Elmer, Shelton, CT).

SMILES | outcome
Oc1ccc(Cc2ccc(O)cc2)cc1 | inactive
C=C1CC[C@@]2(O)[C@H]3Cc4ccc(O)c5c4[C@@]2(CCN3CC2CC2)[C@H]1O5 | inactive
O=C1CCCCC1Cl (stereo not given) | inactive
CN1COCN(Cc2cnc(Cl)s2)/C1=N\[N+](=O)[O-] | inactive
CCOC(=O)COc1ccc(Cl)cc1Cl | inactive
CNC(=O)O/N=C(/CSC)C(C)(C)C | inactive
CN(C)CCN(C)C | inactive
CN(C)CCc1c[nH]c2cccc(OP(=O)(O)O)c12 | inactive
CN(C)C1CCCCC1 | inactive
Nc1c(Cl)c(F)nc(OCC(=O)O)c1Cl | inactive
[P]#[In] | inactive
CCNc1nc(Cl)nc(NC(C)(C)C)n1 | inactive
C=C(Cl)CSC(=S)N(CC)CC | inactive
CC(C)(C)C(=O)Cl | inactive
O=P(O)(O)c1ccccc1 | inactive
C=CC=O | inactive
CCCCCCCC(=O)Cl | inactive
Cc1ccc(-c2nc3ccc(C)cn3c2CC(=O)N(C)C)cc1 | inactive
C=C1C[C@@H]2[C@H](CC[C@]3(C)C(=O)CC[C@@H]23)[C@@]2(C)C=CC(=O)C=C12 | inactive
CC(Cc1ccccc1)NCCCCl (stereo not given) | inactive

SMILES | outcome
CCCCS(=O)(=O)Cl | inactive
O=[N+]([O-])CCO | inactive
O=C(NC(O)C(Cl)(Cl)Cl)NC(O)C(Cl)(Cl)Cl (stereo not given) | inactive
CC(C)(C1CCC(O)CC1)C1CCC(O)CC1 (stereo not given) | inactive
CCC(C)(C#N)N=NC(C)(C#N)CC (stereo not given) | inactive
CCC(C(N)=O)N1CCCC1=O (stereo not given) | inactive
Cc1ccc(S(=O)(=O)N[C@@H](CCCCN)C(=O)CCl)cc1 | inactive
O=S1(=O)OCCO1 | inactive
CCc1cc(OC)c(C[C@H](C)N)cc1OC | inactive
CC(C)NCC(O)c1ccc([N+](=O)[O-])cc1 (stereo not given) | inactive
CCC(=O)OC1(c2ccccc2)CCN(C)CC1 | inactive
CNC(=O)Oc1ccccc1C(C)C | inactive
O=CCCl | inactive
C=CCCC#N | inactive
Cl/C=C/CCl | inactive
C[C@H](N)C(=O)c1ccccc1 | inactive
C[N+]1(C)CCCCC1 | inactive
CC(C)N(Cc1ccccc1)C(=O)C(C)(C)C | inactive
COc1cc(CC(C)N)cc(OC)c1OC (stereo not given) | inactive
CCN[C@@H](C)Cc1ccccc1 | inactive
